The structures appear in SMILES notation. The panel holds about 83,000 compounds, 20% with a hit somewhere; the sample as a whole holds those more often.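 Note: values are percent growth. 100 is the growth of untreated cells, values between 100 and 0 indicate rising inhibition; between -100 and 0 indicates cell death.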 A number with no mark means an inactive call. The source made the active and inactive calls. Rule for the calls: active = growth percent below 10; inactive = the rest.

Holding throughout (test): NCI-60 one-dose screen, 48 h (100 = growth as untreated, 0 = no growth, -100 = all killed)
One test relates to HCT-15 colon. Particulars: 10 µM unless noted.
The subject of a further test is HT29 colon. Conditions: 10 µM unless noted.
The test system of the next test is SNB-19 CNS. Conditions: 10 µM unless noted.
For another test, the system named is U251 CNS. Particulars: 10 µM unless noted.
In a further test the test system is PC-3 prostate. Conditions: 10 µM unless noted.
The next test concerns SK-MEL-5 melanoma. Conditions: 10 µM unless noted.
The test system of another test is UACC-62 melanoma. Particulars: 10 µM unless noted.
Another test deals with LOX IMVI melanoma. Conditions: 10 µM.
For a further test, the system named is SK-MEL-28 melanoma. Particulars: 10 µM unless noted.
The next test concerns SK-MEL-2 melanoma. Conditions: 10 µM unless noted.
In a further test the test system is EKVX NSCLC. Particulars: 10 µM unless noted.
The next test has as its system SN12C renal. Particulars: 10 µM unless noted.
In the next test the test system is UO-31 renal. Particulars: 10 µM unless noted.
The next test concerns TK-10 renal. Conditions: 10 µM unless noted.
The subject of a further test is ACHN renal. Conditions: 10 µM unless noted.
For a further test, the system named is CAKI-1 renal. Particulars: 10 µM unless noted.
The next test relates to A498 renal. Conditions: 10 µM unless noted.
A further test relates to CCRF-CEM leukemia. Particulars: 10 µM unless noted.
The next test concerns MOLT-4 leukemia. Particulars: 10 µM unless noted.

As for `COc1ccc2[nH]c(O)c(N=NC(=O)Cn3c(-c4ccccc4)nc4cc(C)ccc43)c2c1`, the growth with HCT-15 colon is 3.08% (active); in the test on HT29 colon it was -1.1% (active); in the test with SNB-19 CNS, 59.2%; with U251 CNS, 32.4%; in the test with PC-3 prostate, 21.5%; in the test with SK-MEL-5 melanoma it was -23.8% (active). The growth in the test on UACC-62 melanoma is 6.74% (active); in the test with LOX IMVI melanoma, 38.3%; in the test on SK-MEL-28 melanoma it was -23.6% (active); in the test with SK-MEL-2 melanoma, 88.4%; in the test on EKVX NSCLC, 66.3%; in the test with SN12C renal, -73.7% (active). In addition, the growth in the test on UO-31 renal is 49.7%; in the test on TK-10 renal, 97.7%; in the test on ACHN renal, 41.1%; in the test with CAKI-1 renal, 61.9%; in the test with A498 renal it was 119%; in the test with CCRF-CEM leukemia, 8.31% (active). Besides, in the test on MOLT-4 leukemia, the growth was 18.5%.
Take `O=c1[nH]c2ccc(Cl)cc2cc1CSc1nccc(-c2ccc(Cl)cc2)n1`: the growth in the test on HCT-15 colon was 56.9%; with HT29 colon, 67.7%; with SNB-19 CNS it was 40.4%; in the test with U251 CNS, 47.4%; with PC-3 prostate, 49.9%; with SK-MEL-5 melanoma it was 48.6%. In addition, the growth was 31.8% in the test with UACC-62 melanoma; 57.5% in the test on LOX IMVI melanoma; 46.1% in the test with SK-MEL-28 melanoma; 34.5% in the test with SK-MEL-2 melanoma; 42.8% in the test with EKVX NSCLC; 39.9% in the test with SN12C renal. The growth is 60% in the test on UO-31 renal; 88.2% with TK-10 renal; 20.2% in the test on ACHN renal; -51.3% (active) in the test on CAKI-1 renal; 98.4% with A498 renal; 113% in the test with CCRF-CEM leukemia. Further, the growth in the test on MOLT-4 leukemia is 85.5%.
Consider `CC(=O)/C=C/c1cccc2c1C(=O)NC(C)(c1cc3cc(Br)ccc3oc1=O)N2` (stereo unspecified), for which the growth was 14.6% in the test on HCT-15 colon; 27.6% in the test on HT29 colon; 51.8% in the test with SNB-19 CNS; 18.6% in the test on U251 CNS; 21.6% with PC-3 prostate; 13.1% in the test with SK-MEL-5 melanoma. Besides, the growth with UACC-62 melanoma is 13%; in the test on LOX IMVI melanoma, 14.8%; with SK-MEL-28 melanoma it was 58.8%; in the test on SK-MEL-2 melanoma, -0.79% (active); with EKVX NSCLC, 34.3%; with SN12C renal, 12.7%. The growth with UO-31 renal is 22%; with TK-10 renal, 58.6%; in the test with ACHN renal, 22.7%; with CAKI-1 renal, 21.3%; with A498 renal, 104%; in the test on CCRF-CEM leukemia, 0.825% (active). Besides, in the test on MOLT-4 leukemia, the growth was -6.34% (active).
Consider `COc1cccc(/C=C/c2nc3ccccc3c(=O)n2CC(=O)Nc2ccc(Cl)cc2)c1`, for which the growth with HCT-15 colon was 88.3%; in the test on HT29 colon, 64.4%; with SNB-19 CNS, 76.3%; in the test with U251 CNS, 27.8%; in the test with PC-3 prostate, 76.3%; in the test on SK-MEL-5 melanoma, 101%. For the same compound, the growth with UACC-62 melanoma is 95.1%; in the test with LOX IMVI melanoma, 39.8%; in the test on SK-MEL-28 melanoma, 99.2%; in the test with SK-MEL-2 melanoma, 111%; in the test with EKVX NSCLC it was 109%; in the test on SN12C renal, 39.2%. Also, the growth was 16% in the test with UO-31 renal; 32.2% in the test with TK-10 renal; -1.49% (active) with ACHN renal; 60.5% with CAKI-1 renal; 25.1% in the test with A498 renal; 90.6% with MOLT-4 leukemia.
With `COc1ccc(-c2ccnc(SCc3cc4ccccc4[nH]c3=O)n2)cc1`, the growth in the test on HCT-15 colon was 28.2%; with HT29 colon, 29.5%; with SNB-19 CNS it was 64%; in the test on U251 CNS it was 64.1%; in the test with PC-3 prostate, 69.6%; in the test with SK-MEL-5 melanoma it was 59.1%. Also, the growth in the test on UACC-62 melanoma was 44.8%; with LOX IMVI melanoma, 49.9%; in the test on SK-MEL-28 melanoma, 73%; in the test with SK-MEL-2 melanoma it was 67.2%; with EKVX NSCLC, 69.8%; in the test with SN12C renal, 49.1%. The growth in the test on UO-31 renal was 68.4%; with TK-10 renal, 85.2%; in the test with ACHN renal it was 74.4%; in the test with CAKI-1 renal it was 55.1%; in the test on A498 renal it was 93.2%; in the test with CCRF-CEM leukemia, 48.1%. Also, in the test with MOLT-4 leukemia, the growth was 11.1%.
Turning to `COc1c(F)ccc(C(=O)Nc2ccc3nc(NC(=O)C4CCCN(S(=O)(=O)c5cccc(Cl)c5)C4)sc3c2)c1F` (stereo unspecified), the growth is 68.9% with HCT-15 colon; 82.2% with HT29 colon; 80.4% in the test with SNB-19 CNS; 71.5% in the test on U251 CNS; 57.7% in the test on PC-3 prostate; 79.6% with SK-MEL-5 melanoma. In addition, the growth is 78.6% in the test on UACC-62 melanoma; 79.6% with LOX IMVI melanoma; 92.1% in the test on SK-MEL-28 melanoma; 88.5% with SK-MEL-2 melanoma; 92.8% in the test on EKVX NSCLC; 84.3% with SN12C renal. For the same compound, the growth in the test with UO-31 renal is 75.2%; in the test on TK-10 renal, 118%; in the test on ACHN renal, 82.4%; with CAKI-1 renal it was 74.4%; in the test with A498 renal it was 113%; with CCRF-CEM leukemia it was 85.3%. For the same compound, the growth with MOLT-4 leukemia was 42.8%.
Regarding `COc1ccc(-c2nc3cc(C)ccc3n2CC(=O)N=Nc2c(O)[nH]c3ccccc23)cc1`, the growth in the test with HCT-15 colon is -64.7% (active); with HT29 colon it was -28.2% (active); with SNB-19 CNS, 19.1%; in the test on U251 CNS, 5.59% (active); in the test on PC-3 prostate, 8.89% (active); in the test on SK-MEL-5 melanoma, -93% (active). Also, the growth was -37.2% (active) in the test with UACC-62 melanoma; -63.5% (active) with LOX IMVI melanoma; -57.5% (active) with SK-MEL-28 melanoma; 58% with SK-MEL-2 melanoma; 46% with EKVX NSCLC; -91.7% (active) with SN12C renal. Besides, the growth in the test on UO-31 renal is 53.7%; in the test with TK-10 renal, 73.6%; in the test on ACHN renal it was -12.5% (active); in the test with CAKI-1 renal it was 53.3%; in the test with A498 renal, 102%; with CCRF-CEM leukemia, 79.1%. Also, in the test on MOLT-4 leukemia, the growth is 13.2%.
Take `O=c1[nH]c(=O)c2c(-c3cc4ccccc4oc3=O)ccnc2[nH]1`: the growth is 81.4% in the test on HCT-15 colon; 102% in the test on HT29 colon; 75.5% with SNB-19 CNS; 19.5% in the test with U251 CNS; 85.4% in the test with PC-3 prostate; 89% with SK-MEL-5 melanoma. For the same compound, the growth in the test with UACC-62 melanoma is 82.7%; with LOX IMVI melanoma, 65.3%; in the test on SK-MEL-28 melanoma, 115%; in the test with SK-MEL-2 melanoma it was 82.6%; in the test with EKVX NSCLC, 103%; in the test with SN12C renal it was 81%. Further, the growth with UO-31 renal was 71.6%; with TK-10 renal, 105%; with ACHN renal, 53.2%; with CAKI-1 renal, 48.1%; in the test with A498 renal, 148%; in the test on CCRF-CEM leukemia, 101%. For the same compound, the growth in the test on MOLT-4 leukemia was 111%.

Values taken from PubChem BioAssay (NCI).
